The full data set covers some 8,800 targets. This sample favours those with a hit. About 0.5% of all pairs of compound and target were hits.
Tests used:
Experiment in all cases: log2 fold change, soluble protein after heating vs DMSO (PISA); higher = thermal stabilisation; K562 lysate, 10 uM; active = over 0.2 and 3.5 SD of the protein, either way, in both replicates (recomputed)
nilotinib = compound: Cc1cn(-c2cc(NC(=O)c3ccc(C)c(Nc4nccc(-c5cccnc5)n4)c3)cc(C(F)(F)F)c2)cn1 [nilotinib]
Summary of the method: (§1)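 Quantification was by TMTpro 16plex LC-MS/MS with equalised channel sums, applied to the supernatant after 21,000xg for 90 min. Samples were crude K562 extract at 1 mg/mL protein in PBS pH 7.4 with 1 mM MgCl2, treated with 10 μM compound for 30 min, heated for 3 min across 48°C-58°C, pooled and brought to 0.5% NP-40 at 4°C. Values are log-two fold changes in thermal stability relative to solvent controls, from duplicates.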

[1] = compound: Cc1nc(Nc2n[nH]c3c2CN(C(=O)N[C@H](CN(C)C)c2ccccc2)C3(C)C)c2sccc2n1
Summary of the method: as §1

dasatinib = compound: Cc1nc(Nc2ncc(C(=O)Nc3c(C)cccc3Cl)s2)cc(N2CCN(CCO)CC2)n1 [dasatinib]
Summary of the method: as §1

[2] = compound: Cc1ncc(-c2ccnc(Nc3ccc(S(C)(=O)=O)cc3)n2)n1C(C)C
Summary of the method: as §1

[3] = compound: Cn1cc(-c2ccc3c(c2)CCN3C(=O)Cc2cccc(C(F)(F)F)c2)c2c(N)ncnc21
Summary of the method: as §1

quisinostat = compound: Cn1cc(CNCC2CCN(c3ncc(C(=O)NO)cn3)CC2)c2ccccc21 [quisinostat]
Summary of the method: as §1

tipifarnib = compound: Cn1cncc1[C@@](N)(c1ccc(Cl)cc1)c1ccc2c(c1)c(-c1cccc(Cl)c1)cc(=O)n2C [tipifarnib]
Summary of the method: as §1

[4] = compound: NC(=O)Nc1cc(-c2cccc(F)c2)sc1C(=O)N[C@H]1CCCNC1
Summary of the method: as §1

[5] = compound: NC(=O)c1cnc(N[C@@H]2CCCC[C@@H]2N)nc1Nc1cccc(-n2nccn2)c1
Summary of the method: as §1

[6] = compound: NC1(c2ccc(-c3nc4ccn5c(=O)[nH]nc5c4cc3-c3ccccc3)cc2)CCC1
Summary of the method: as §1

Measured: log2 fold change

EHHADH (UniProt Q08426)
inactive: nilotinib -0.048 | [1] -0.091 | dasatinib -0.011 | [2] 0.045 | [3] -0.047 | quisinostat -0.072 | tipifarnib 0.052 | [4] -0.003 | [5] 0.025 | [6] 0.097

GCN1 (UniProt Q92616)
Sequence of UniProt Q92616 (Q92616 whole entry, looked up): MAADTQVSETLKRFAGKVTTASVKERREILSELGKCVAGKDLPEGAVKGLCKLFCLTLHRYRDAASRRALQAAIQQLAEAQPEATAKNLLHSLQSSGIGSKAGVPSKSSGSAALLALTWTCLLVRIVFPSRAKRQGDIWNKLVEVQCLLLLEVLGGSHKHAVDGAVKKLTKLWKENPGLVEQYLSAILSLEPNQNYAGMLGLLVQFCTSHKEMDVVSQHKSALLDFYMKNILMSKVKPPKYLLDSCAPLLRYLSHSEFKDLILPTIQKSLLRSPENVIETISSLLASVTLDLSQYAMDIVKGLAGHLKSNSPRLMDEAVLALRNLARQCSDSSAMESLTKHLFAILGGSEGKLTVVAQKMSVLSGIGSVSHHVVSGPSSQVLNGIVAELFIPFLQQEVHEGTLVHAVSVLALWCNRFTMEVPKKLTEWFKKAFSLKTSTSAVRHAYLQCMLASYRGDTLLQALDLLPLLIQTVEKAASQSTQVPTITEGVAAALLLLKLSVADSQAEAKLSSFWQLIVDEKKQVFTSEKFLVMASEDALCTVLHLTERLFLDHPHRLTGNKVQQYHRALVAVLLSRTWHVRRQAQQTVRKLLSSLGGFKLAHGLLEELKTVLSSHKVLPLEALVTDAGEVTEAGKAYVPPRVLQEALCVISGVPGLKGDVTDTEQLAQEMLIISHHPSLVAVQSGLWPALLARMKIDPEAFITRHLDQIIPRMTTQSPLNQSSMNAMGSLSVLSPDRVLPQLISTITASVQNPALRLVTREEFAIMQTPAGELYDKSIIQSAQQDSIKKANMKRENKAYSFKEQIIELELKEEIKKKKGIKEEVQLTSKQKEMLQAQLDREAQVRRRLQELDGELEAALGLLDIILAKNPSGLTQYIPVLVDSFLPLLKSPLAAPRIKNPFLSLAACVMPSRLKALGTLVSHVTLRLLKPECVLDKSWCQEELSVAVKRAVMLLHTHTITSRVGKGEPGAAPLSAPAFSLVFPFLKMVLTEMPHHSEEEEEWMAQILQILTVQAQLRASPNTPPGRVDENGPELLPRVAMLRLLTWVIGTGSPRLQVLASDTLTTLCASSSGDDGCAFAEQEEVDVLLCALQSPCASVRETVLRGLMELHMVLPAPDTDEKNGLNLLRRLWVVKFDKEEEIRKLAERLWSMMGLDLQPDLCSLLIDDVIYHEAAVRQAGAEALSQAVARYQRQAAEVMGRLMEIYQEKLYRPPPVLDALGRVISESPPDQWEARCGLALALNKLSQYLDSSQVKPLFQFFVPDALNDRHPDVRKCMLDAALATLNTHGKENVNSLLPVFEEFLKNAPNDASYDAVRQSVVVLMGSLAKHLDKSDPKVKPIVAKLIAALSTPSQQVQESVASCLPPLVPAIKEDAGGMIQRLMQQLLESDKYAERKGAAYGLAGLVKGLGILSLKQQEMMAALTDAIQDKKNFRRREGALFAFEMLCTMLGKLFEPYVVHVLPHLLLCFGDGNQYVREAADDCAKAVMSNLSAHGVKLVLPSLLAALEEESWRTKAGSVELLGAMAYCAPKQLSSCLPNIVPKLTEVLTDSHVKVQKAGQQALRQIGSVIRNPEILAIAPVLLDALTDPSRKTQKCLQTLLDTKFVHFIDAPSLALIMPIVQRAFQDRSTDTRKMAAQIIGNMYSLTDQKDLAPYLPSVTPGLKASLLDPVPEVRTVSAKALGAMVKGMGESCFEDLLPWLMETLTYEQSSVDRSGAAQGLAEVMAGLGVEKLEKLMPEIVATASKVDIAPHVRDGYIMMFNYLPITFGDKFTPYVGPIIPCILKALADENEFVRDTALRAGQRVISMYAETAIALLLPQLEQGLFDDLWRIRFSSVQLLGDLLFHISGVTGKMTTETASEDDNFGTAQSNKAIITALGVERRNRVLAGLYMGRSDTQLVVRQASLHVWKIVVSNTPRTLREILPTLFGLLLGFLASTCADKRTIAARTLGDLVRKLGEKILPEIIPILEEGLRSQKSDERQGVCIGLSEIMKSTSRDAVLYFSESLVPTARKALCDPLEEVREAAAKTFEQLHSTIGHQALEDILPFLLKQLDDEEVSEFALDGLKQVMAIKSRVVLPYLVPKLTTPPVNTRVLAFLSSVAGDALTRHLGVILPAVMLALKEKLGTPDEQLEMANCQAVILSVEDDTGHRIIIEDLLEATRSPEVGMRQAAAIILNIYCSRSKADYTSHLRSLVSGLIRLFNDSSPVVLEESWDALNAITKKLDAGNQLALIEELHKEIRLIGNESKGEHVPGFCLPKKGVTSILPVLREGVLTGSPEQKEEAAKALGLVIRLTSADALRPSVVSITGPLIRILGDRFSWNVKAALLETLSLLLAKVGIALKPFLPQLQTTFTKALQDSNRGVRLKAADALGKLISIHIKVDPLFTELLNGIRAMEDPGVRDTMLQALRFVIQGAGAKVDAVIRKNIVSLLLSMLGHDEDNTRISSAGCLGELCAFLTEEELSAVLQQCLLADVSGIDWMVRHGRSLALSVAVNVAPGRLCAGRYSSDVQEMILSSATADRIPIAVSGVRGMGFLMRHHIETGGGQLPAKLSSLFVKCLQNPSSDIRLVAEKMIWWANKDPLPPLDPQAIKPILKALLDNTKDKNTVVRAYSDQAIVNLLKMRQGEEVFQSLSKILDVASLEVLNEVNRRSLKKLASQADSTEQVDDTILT
inactive: nilotinib 0.015 | [1] -0.017 | dasatinib -0.071 | [2] 0.001 | [3] 0.066 | quisinostat -0.072 | tipifarnib -0.01 | [4] 0.047 | [5] 0.001 | [6] -0.037

EPHX2 (UniProt P34913)
inactive: nilotinib 0.097 | [1] -0.036 | dasatinib 0.005 | [2] 0.027 | [3] 0.007 | quisinostat 0.02 | tipifarnib 0.021 | [4] -0.036 | [5] -0.021 | [6] -0.015

EBP (UniProt Q15125)
inactive: nilotinib 0.081 | [1] -0.016 | dasatinib -0.05 | [2] 0.018 | [3] -0.137 | quisinostat 0.038 | tipifarnib -0.03 | [4] 0.042 | [5] -0.006 | [6] -0.05

FASTKD5 (UniProt Q7L8L6)
Sequence of UniProt Q7L8L6 (Q7L8L6 whole entry, looked up): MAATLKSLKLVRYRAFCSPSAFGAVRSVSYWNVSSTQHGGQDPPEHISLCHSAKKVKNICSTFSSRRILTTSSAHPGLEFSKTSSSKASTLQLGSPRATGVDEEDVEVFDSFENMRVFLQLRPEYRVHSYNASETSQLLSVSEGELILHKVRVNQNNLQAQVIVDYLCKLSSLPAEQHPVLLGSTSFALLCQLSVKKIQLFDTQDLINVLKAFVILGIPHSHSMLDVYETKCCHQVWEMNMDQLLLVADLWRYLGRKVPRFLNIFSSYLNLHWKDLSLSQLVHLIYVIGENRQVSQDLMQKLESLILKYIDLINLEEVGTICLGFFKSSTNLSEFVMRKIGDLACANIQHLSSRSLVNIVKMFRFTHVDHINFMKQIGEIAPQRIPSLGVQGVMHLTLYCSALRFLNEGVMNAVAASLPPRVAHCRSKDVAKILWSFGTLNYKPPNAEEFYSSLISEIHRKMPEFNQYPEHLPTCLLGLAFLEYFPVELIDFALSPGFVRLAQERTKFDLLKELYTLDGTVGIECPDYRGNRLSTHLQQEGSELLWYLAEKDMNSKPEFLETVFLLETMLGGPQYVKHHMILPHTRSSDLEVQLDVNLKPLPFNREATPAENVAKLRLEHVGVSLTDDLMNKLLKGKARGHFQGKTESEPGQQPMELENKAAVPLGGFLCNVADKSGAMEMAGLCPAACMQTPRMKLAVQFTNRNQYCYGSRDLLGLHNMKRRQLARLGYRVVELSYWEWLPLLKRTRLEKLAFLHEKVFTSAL
inactive: nilotinib -0.072 | [1] 0.032 | dasatinib -0.006 | [2] 0.113 | [3] -0.027 | quisinostat -0.053 | tipifarnib 0.003 | [4] 0.004 | [5] 0.054 | [6] 0.013

EIF2B3 (UniProt Q9NR50)
Sequence of UniProt Q9NR50 (Q9NR50 whole entry, looked up): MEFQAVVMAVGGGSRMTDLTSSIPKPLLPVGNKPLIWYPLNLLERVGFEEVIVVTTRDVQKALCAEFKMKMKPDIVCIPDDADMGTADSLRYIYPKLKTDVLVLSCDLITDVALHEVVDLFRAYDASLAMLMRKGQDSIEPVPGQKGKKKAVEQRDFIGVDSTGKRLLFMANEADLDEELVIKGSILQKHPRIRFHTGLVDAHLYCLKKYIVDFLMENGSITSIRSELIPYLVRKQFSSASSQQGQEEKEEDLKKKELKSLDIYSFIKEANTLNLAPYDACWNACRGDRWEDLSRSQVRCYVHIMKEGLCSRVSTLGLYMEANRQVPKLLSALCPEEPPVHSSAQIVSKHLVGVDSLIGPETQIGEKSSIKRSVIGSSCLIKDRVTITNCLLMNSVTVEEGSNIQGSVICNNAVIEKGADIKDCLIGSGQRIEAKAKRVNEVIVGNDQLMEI
inactive: nilotinib 0.001 | [1] 0.001 | dasatinib -0.049 | [2] 0.009 | [3] -0.024 | quisinostat -0.036 | tipifarnib -0.013 | [4] 0.022 | [5] -0.008 | [6] -0.009

FDFT1 (UniProt P37268)
inactive: nilotinib 0.032 | [1] -0.048 | dasatinib -0.012 | [2] -0.037 | [3] -0.008 | quisinostat -0.014 | tipifarnib -0.053 | [4] 0.005 | [5] 0.042 | [6] -0.025

EAPP (UniProt Q56P03)
inactive: nilotinib 0.039 | [1] 0.018 | dasatinib 0.024 | [2] -0.095 | [3] -0.001 | quisinostat 0.017 | tipifarnib 0.002 | [4] 0.021 | [5] 0.038 | [6] -0.045

FKBP1A (UniProt P62942)
inactive: nilotinib 0.023 | [1] 0.002 | dasatinib -0.005 | [2] 0.081 | [3] -0.103 | quisinostat 0.012 | tipifarnib 0.038 | [4] -0.005 | [5] 0.002 | [6] -0.039

FBXO9 (UniProt Q9UK97)
inactive: nilotinib -0.076 | [1] 0.003 | dasatinib 0.059 | [2] 0.02 | [3] 0.021 | quisinostat -0.045 | tipifarnib -0.092 | [4] 0.177 | [5] 0.127 | [6] 0.127

FASTKD2 (UniProt Q9NYY8)
inactive: nilotinib -0.019 | [1] -0.006 | dasatinib -0.006 | [2] 0.016 | [3] -0.026 | quisinostat -0.027 | tipifarnib -0.02 | [4] 0.049 | [5] 0.027 | [6] 0.015

EIF2D (UniProt P41214)
Sequence of UniProt P41214 (P41214 whole entry, looked up): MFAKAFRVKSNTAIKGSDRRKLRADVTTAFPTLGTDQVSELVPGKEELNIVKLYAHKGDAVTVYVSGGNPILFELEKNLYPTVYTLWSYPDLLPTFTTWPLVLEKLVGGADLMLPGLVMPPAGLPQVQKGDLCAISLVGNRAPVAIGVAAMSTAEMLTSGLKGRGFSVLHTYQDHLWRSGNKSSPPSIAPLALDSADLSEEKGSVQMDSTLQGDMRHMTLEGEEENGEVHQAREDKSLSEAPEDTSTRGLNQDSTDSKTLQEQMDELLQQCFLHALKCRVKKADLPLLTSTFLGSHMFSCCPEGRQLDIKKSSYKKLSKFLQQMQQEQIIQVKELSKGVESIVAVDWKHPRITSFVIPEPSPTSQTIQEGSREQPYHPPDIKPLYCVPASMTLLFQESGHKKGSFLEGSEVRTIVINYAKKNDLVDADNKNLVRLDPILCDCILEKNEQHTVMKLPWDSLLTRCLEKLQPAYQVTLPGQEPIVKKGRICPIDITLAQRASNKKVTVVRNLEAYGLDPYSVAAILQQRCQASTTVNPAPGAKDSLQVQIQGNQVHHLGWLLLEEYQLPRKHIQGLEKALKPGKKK
inactive: nilotinib -0.034 | [1] 0.028 | dasatinib -0.027 | [2] -0.009 | [3] 0.002 | quisinostat -0.064 | tipifarnib 0.024 | [4] 0.04 | [5] 0.008 | [6] -0.041

DTWD1 (UniProt Q8N5C7)
inactive: nilotinib 0.007 | [1] -0.039 | dasatinib -0.034 | [2] 0.01 | [3] -0.02 | quisinostat -0.067 | tipifarnib -0.007 | [4] 0.002 | [5] -0.008 | [6] 0.049

GEMIN2 (UniProt O14893)
inactive: nilotinib -0.019 | [1] 0.014 | dasatinib -0.03 | [2] 0.032 | [3] -0.033 | quisinostat 0.142 | tipifarnib 0.059 | [4] 0.004 | [5] -0.039 | [6] 0.049

ENO1 isoform 2 (UniProt P06733)
inactive: nilotinib 0.01 | [1] -0.009 | dasatinib 0.021 | [2] -0.036 | [3] -0.012 | quisinostat -0.038 | tipifarnib 0.035 | [4] -0.007 | [5] -0.008 | [6] 0.004

GIGYF2 (UniProt Q6Y7W6)
inactive: nilotinib 0.004 | [1] -0.03 | dasatinib 0.006 | [2] 0.007 | [3] 0.024 | quisinostat -0.011 | tipifarnib -0.09 | [4] 0.026 | [5] 0.007 | [6] -0.04

ERAL1 (UniProt O75616)
inactive: nilotinib 0 | [1] -0.001 | dasatinib 0.01 | [2] 0.003 | [3] 0.018 | quisinostat -0.078 | tipifarnib -0.027 | [4] 0.083 | [5] -0.052 | [6] 0.008

FADS3 (UniProt Q9Y5Q0)
inactive: nilotinib -0.091 | [1] 0.216 | dasatinib 0.102 | [2] 0.166 | [3] -0.061 | quisinostat -0.019 | tipifarnib -0.081 | [4] -0.008 | [5] -0.069 | [6] 0.07

FLAD1 (UniProt Q8NFF5)
inactive: nilotinib 0.051 | [1] -0.026 | dasatinib 0.002 | [2] 0.024 | [3] 0.019 | quisinostat -0.129 | tipifarnib 0 | [4] 0.03 | [5] 0.017 | [6] -0.026

DUS3L (UniProt Q96G46)
Sequence of UniProt Q96G46 (Q96G46 whole entry, looked up): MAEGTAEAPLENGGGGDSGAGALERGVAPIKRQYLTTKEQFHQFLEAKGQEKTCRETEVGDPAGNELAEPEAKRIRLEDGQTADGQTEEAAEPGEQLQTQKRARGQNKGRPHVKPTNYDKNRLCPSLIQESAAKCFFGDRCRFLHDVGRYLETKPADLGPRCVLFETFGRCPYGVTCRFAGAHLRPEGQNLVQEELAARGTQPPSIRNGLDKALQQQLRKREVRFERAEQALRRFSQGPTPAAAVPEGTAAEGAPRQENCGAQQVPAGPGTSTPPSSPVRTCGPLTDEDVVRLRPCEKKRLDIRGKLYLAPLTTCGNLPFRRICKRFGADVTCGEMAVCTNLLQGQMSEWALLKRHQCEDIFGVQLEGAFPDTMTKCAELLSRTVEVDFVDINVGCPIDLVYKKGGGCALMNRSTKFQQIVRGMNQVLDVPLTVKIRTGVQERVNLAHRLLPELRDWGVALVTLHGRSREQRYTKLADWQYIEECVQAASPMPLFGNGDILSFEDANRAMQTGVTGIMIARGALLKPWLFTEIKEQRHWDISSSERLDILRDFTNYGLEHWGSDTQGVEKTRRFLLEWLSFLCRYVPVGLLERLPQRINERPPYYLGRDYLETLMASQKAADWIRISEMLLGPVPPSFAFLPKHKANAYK
inactive: nilotinib 0.008 | [1] -0.022 | dasatinib -0.019 | [2] -0.014 | [3] 0.004 | quisinostat -0.098 | tipifarnib -0.017 | [4] 0.026 | [5] 0 | [6] -0.021

EXOC4 (UniProt Q96A65)
inactive: nilotinib 0.015 | [1] -0.012 | dasatinib -0.083 | [2] 0.015 | [3] 0.072 | quisinostat -0.009 | tipifarnib -0.036 | [4] 0.053 | [5] 0.013 | [6] -0.068

FNTB (UniProt P49356)
active: tipifarnib 0.239
inactive: nilotinib -0.005 | [1] 0.016 | dasatinib 0.018 | [2] -0.04 | [3] -0.022 | quisinostat -0.002 | [4] 0.003 | [5] -0.011 | [6] -0.027

FXR1 (UniProt P51114)
inactive: nilotinib -0.139 | [1] 0.031 | dasatinib 0.028 | [2] -0.011 | [3] 0.018 | quisinostat -0.057 | tipifarnib -0.005 | [4] 0.024 | [5] -0.001 | [6] -0.047

Reference: the supplement of paper PMC10849652
